Sampled rows, rich in hits. Any-hit rate of the full collection: about 4.7%.
ALR inh = inhibitors of human sulfhydryl oxidase ALR; actives 3.8% (n = 290,000); AID 485317; purified ALR, DTT oxidation, H2O2 HRP-luminol luminescence; inhibition, % (no concentration beside the values);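 active = mean replicate inhibition above about 79%, with every replicate also reaching it, limit read from the data; inconclusive = only one of the two criteria met; inactive = mean below limit and not every replicate reaching it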
Target sequence (P55789 whole entry, looked up): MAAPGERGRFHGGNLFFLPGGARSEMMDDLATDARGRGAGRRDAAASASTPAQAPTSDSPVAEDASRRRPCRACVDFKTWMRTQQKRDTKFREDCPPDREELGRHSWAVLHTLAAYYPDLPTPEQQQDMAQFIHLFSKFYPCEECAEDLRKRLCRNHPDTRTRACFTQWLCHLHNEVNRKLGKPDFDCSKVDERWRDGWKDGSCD
PABP FP inh = PABP-poly(A) binding inhibition; PABP-poly(A) RNA binding, fluorescence polarization; inhibition, % at 35 µM; actives 1% (n = 290,000);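 also: calls also rest on retests at 20 µM and on dose response follow-up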
UBC9 SUMO inh = inhibitors of human SUMOylation (UBC9); P63279; actives 0.36% (n = 290,000); AID 2006; inhibition, % at 35 µM; HTRF SUMOylation assay, SAE1/SAE2 + UBC9, in vitro; in the data active = inhibition above about 50%, passing the limit was not always enough; inconclusive = no clear call, values can overlap the other calls
Target sequence (P63279 whole entry, looked up): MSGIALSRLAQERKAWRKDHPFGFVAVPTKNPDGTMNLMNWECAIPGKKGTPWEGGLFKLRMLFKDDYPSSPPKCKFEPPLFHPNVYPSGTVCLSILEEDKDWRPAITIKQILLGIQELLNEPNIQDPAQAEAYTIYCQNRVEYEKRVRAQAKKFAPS
MLLE-PAM2 inh = inhibitors of microRNA-mediated deadenylation, human PABP1 MLLE binding. actives 0.36% (n = 360,000). P11940. AID 588489. GST-MLLE / FITC-PAM2 fluorescence polarization. inhibition, % at 20 µM; in the data active = inhibition above about 35%, passing the limit was not always enough
eIF4H inh = inhibitors of RNA binding by human eIF4H; Q15056; eIF4H fluorescence polarization binding assay; actives 0.94% (n = 290,000); inhibition, % at 35 µM;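 also: calls also rest on retests at 20 µM and on dose response follow-up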
Efflux pump mplx = inhibitors of Candida antifungal efflux pumps expressed in yeast | S. cerevisiae Candida pump triplex, Nile Red efflux | inhibition, % at 10 µM | actives 0.44% (n = 330,000) | AID 485275;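 active = plate passing quality check with inhibition over a set limit, or well fluorescence over plate mean plus 4 SD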;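 also: Nile Red retained in pooled yeast measured as flow cytometry median fluorescence; higher means more Nile Red kept so more efflux inhibition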
Hits are given with their value; n = inactive; u = inconclusive; x = no result shown; + = active, no number. Unless noted, no rule for the calls is given here.

SMILES | ALR inh | PABP FP inh | UBC9 SUMO inh | MLLE-PAM2 inh | eIF4H inh | Efflux pump mplx
Cc1ccc(O)c(-c2cc(-c3ccccc3C)[nH]n2)c1 | x | n | n | n | n | x
COc1ccc2c(c1OC)C(=O)OC2CC(=O)c1ccc(O)c(O)c1 (stereo unspecified) | 99.1 | n | n | n | n | n
COc1ccc(C2C3=C(CC(C)(C)CC3=O)Nc3c2c(=O)n(C)c(=O)n3C)cc1OC (stereo unspecified) | n | n | n | n | + | n
CC1CCN(c2ccc(NC(=O)c3ccc([N+](=O)[O-])o3)cc2)CC1 | x | x | x | n | x | n
CC1(C)S/C(=N/N=C/c2ccco2)NC1=O | n | 121 | n | n | u | n
Cc1ccc(C(=O)CSc2nc(C(C)C)nc3ccccc23)cc1 | 98 | n | n | n | n | n
COc1cc(OC)cc(C(=O)NCC(=O)OCC(=O)N2c3ccccc3NC(=O)C2(C)C)c1 | n | n | n | n | n | n
NC(=O)CC(NC(=O)Cc1ccc(Br)cc1)c1ccc(NCCc2ccccc2F)c([N+](=O)[O-])c1 (stereo unspecified) | n | n | 62.8 | n | n | n
O=C(Nc1cccc(-c2cccc(F)c2)c1)C1CCN(C2CCOCC2)CC1 | n | n | n | n | n | n
O=c1c2ccccc2oc2nc3ccn(Cc4ccncc4)c(=O)c3cc12 | x | n | 68 | x | n | x
COc1ccc(/C=C/c2nc(-c3ccccc3O)n[nH]2)cc1OC | n | n | n | n | n | n
N#CC1=C(N)SC2(CCCCC2)SC1c1ccccc1 (stereo unspecified) | 93.6 | n | n | n | n | n
O=C1N/C(=C/c2ccco2)C(=O)N1Cc1ccccc1F | n | + | n | n | 96 | n
CSc1ccc(-c2cc(=O)c3ccccc3o2)cc1 | n | n | 54 | n | n | n
CC1(C)CC(=O)C2=C(C1)Nc1ccccc1NC2c1nc2ccccc2[nH]1 (stereo unspecified) | 98 | n | n | n | n | n
O=C(O)CN1C(=O)/C(=C\c2cc(Br)ccc2OCc2ccc(F)cc2)SC1=S | n | n | n | n | n | n
CCCCn1c(N)c(N(CCOC)C(=O)COC(=O)CCOc2ccccc2C)c(=O)[nH]c1=O | x | x | x | n | x | n
Cc1cccc(NC(=O)CCN2CCCCC2)c1 | n | n | n | n | n | n
[O-][n+]1c(/C=C/c2ccccc2)ccc2ccccc21 | n | n | n | n | n | n
CCOc1ccc(C(=O)NC(C(=O)N2CCC2)C(C)C)cc1 (stereo unspecified) | x | x | x | n | x | x
O=Cc1[nH]c2ccccc2c1N(C(=O)CCl)c1ccc([N+](=O)[O-])cc1 | 99 | n | n | n | n | n
CCOc1ccc2[nH]c(SCC(=O)OC)c([N+](=O)[O-])c2c1 | x | 30 | n | 54 | 54 | n
Cc1ccc(NC(=O)COc2ccc(/C(N)=N/O)cc2)cc1C | 98.9 | n | n | n | n | n
FC(F)(F)c1ccc(-c2nc(=S)[nH][nH]2)cc1 | 99 | n | n | n | n | n
CN(C(=O)c1cccc(NC(=O)Cc2ccc(NC(=O)C3CCCN(C(=O)C4CCCCC4)C3)cc2)c1)C1CCCCC1 (stereo unspecified) | x | x | x | n | x | x
SMILES | ALR inh | PABP FP inh | UBC9 SUMO inh | MLLE-PAM2 inh | eIF4H inh | Efflux pump mplx
CCC(C)Sc1cc(C)c(C#N)c2nc3ccccc3n12 (stereo unspecified) | x | n | n | n | n | n
COc1cccc(/C=C/C(=O)OCC(=O)NC2CCCCCC2)c1 | x | x | x | n | x | x
Cc1ccc(NC(=O)COC(=O)CCC(=O)c2cccs2)cc1 | n | n | n | n | n | n
O=C(CSc1cccc[n+]1[O-])Nc1ccc2c(c1)OCCO2 | 87 | n | n | n | n | n
CCN(CC)S(=O)(=O)c1cccc(-c2n[nH]c(=S)n2/N=C/c2ccc(OC(F)F)cc2)c1 | 97.7 | n | n | n | n | n
Cc1csc(NC(=O)CSc2nncn2C)n1 | n | n | n | n | n | n
Cc1nn(CC(=O)NCCc2cccs2)c(=O)c2nn(-c3ccccc3)c(C)c12 | n | n | n | n | n | n
Cc1ccc(-n2c(C)cc3c2CCCC3=O)cc1 | n | n | n | 42 | n | n
CCN(CC)CCN1C(=O)c2cccc3cc(N)cc(c23)C1=O | n | 114.6 | n | n | 91.4 | n
O=S(=O)(NC1c2cccc3cccc(c23)C1N1CCNCC1)c1ccc(Cl)cc1 (stereo unspecified) | n | n | n | n | n | n
COc1cccc(C(=O)OCC(=O)NCC2CCCO2)c1 (stereo unspecified) | n | x | x | n | x | n
Cc1csc(SCCn2c(N3CCN(c4ccccc4)CC3)nc3c2c(=O)[nH]c(=O)n3C)n1 | 98 | n | n | n | n | n
CCOC(=O)c1c(C)oc2c1cc(NS(=O)(=O)c1ccc(C(=O)O)cc1)c1ccccc12 | x | n | n | n | n | n
CCN(C(=O)COC(=O)/C=C/c1ccc(OC(F)F)c(OC)c1)C1CCS(=O)(=O)C1 (stereo unspecified) | n | x | x | n | x | n
O=C(OCC(=O)c1ccc(Cl)s1)c1ccc(CO)cc1 | n | x | x | n | x | n
COc1cc(CNc2ccc3[nH]c(=O)[nH]c3c2)cc(Cl)c1OCC(=O)NC(C)(C)C | 97.6 | n | n | n | n | n
Cc1ccc(N2CCC(N3CCN(C4CCCCC4)C(CCO)C3)CC2)cc1 (stereo unspecified) | 99 | n | n | n | n | n
CCOC(=O)C(=O)NNc1ccc(F)cc1 | 99 | n | n | n | n | n
C(=C\c1nc2ccccc2[nH]1)/c1ccccc1 | 98 | n | n | n | n | n
O=C(O)c1ccc(/C=N/NC(=O)c2ccc3c(c2)OCCO3)cc1 | n | n | n | n | n | n
Cc1cccc(CSc2ccc(-c3ccco3)nn2)c1 | 98 | 59 | n | n | 52 | n
Cc1nn(CSc2c(F)c(F)c(F)c(F)c2F)c(C)c1[N+](=O)[O-] | n | x | x | n | x | n
C(=C\c1ccco1)/c1nc2ccccc2[nH]1 | 98 | n | n | n | n | n
CCCCOP(=O)(c1ccc(N(C)C)cc1)C(O)c1ccc(C(C)C)cc1 (stereo unspecified) | n | n | n | n | n | n
COc1ccc(CNC(=O)CCS(=O)(=O)c2ccc(Br)cc2)cc1 | n | n | n | n | n | n
SMILES | ALR inh | PABP FP inh | UBC9 SUMO inh | MLLE-PAM2 inh | eIF4H inh | Efflux pump mplx
CC(C)C[C@H](NC(=O)c1[nH]cnc1C(=O)N[C@H](C)c1ccccc1)C(=O)OC(C)(C)C | n | n | n | n | n | n
Nc1cc(=O)[nH]c(SCC(=O)Nc2cccc(Cl)c2)n1 | n | n | n | n | n | n
O=C(/C=C/c1cc(Br)ccc1O)c1ccco1 | 97 | n | n | n | n | n
Nc1ncc(Br)cc1S(=O)(=O)NCCC(=O)N1CCN(c2ccccn2)CC1 | n | n | n | n | n | n
O=C(CSc1nc2ccccc2[nH]1)Nc1ccc2[nH]c(=O)[nH]c2c1 | 98.5 | x | x | n | x | n
Cc1ccc(CNc2ccc3c(c2)ncn3C(C)(C)C)cc1 | 89 | n | n | n | n | n
O=C(COC(=O)c1ccc(OC(F)F)cc1)NCC1CCCO1 (stereo unspecified) | x | x | x | n | x | x
COc1ccc(OC)c(N(CCN2C(=O)c3ccccc3C2=O)C(=O)C2CCC(=O)C2C)c1 (stereo unspecified) | x | x | x | n | x | x
C[C@H](CO)N1C[C@H](C)[C@@H](CN(C)Cc2ccc(Oc3ccccc3)cc2)Oc2cc(Br)ccc2S1(=O)=O | x | x | x | n | x | x
Cc1[nH]c2ccc(C(=O)O)cc2c1C | n | n | n | n | n | n
CC1(C(=O)O)CCCN(C(=O)C2(c3ccc(Cl)cc3)CCCC2)C1 (stereo unspecified) | x | x | x | n | x | x
CC1(C)CC(NCc2cccc([N+](=O)[O-])c2)CC(C)(C)N1 | n | 61 | n | n | 81 | n
CCc1cc(C(=O)N/N=C/c2ccc(O)cc2)c2ccccc2n1 | n | n | n | n | n | n
O=C1NCCN1C(=O)c1ccco1 | n | n | n | n | n | n
Cc1c(CCO)c(=O)[nH]n1S(=O)(=O)c1ccc(F)cc1 | n | n | n | n | n | n

Assay outcomes from PubChem BioAssay.
